Laboratory results published in PubChem BioAssay (Tox21).
Results filed as inconclusive are left out. Activity calls are given as the source filed them. The call rests on the fitted dose curve; in most records, active means well fitted cell-killing curve with a large enough effect in the repeat runs; inconclusive means weak or mixed curves, or effect the other way; inactive means flat fitted curve, though single readings scatter.

Assay: Human pregnane X receptor (PXR) small molecule agonists, qHTS cell viability counter screen (AID 1346977); further: nearly all actives have a fitted effect of over 50% in size
Details: PXR-Luc HepG2 viability, CellTiter-Fluor, 24 h; series mostly up to 92.4 µM; activity change, negative = cytotoxicity: at the top concentration
Outline: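 Readout is CellTiter-Fluor fluorescence from PXR-Luc HepG2 cells. Plated cells rested 5hr, then were treated with compounds for 24hr at 37C and 5% CO2, with reagent present during the last hour.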
On the % scale 0 is the no-effect control and ±100 the full control effect; potency means the concentration at half of the fitted maximal effect.

Structure (SMILES)	activity change, negative = cytotoxicity	Potency
CCCCCCCCS	2.1% (inactive)	–
CNc1ccccc1	12.4% (inactive)	–
CCCCOC(=O)CC#N	-0.169% (inactive)	–
CC(Cc1ccccc1)(NC(=O)CN)c1ccccc1 (stereo not drawn)	-36% [at 42.5 µM] (inactive)	–
CCOC(OCC)OCC	14.6% (inactive)	–
CCC(=O)O[C@]1(C(=O)COC)[C@@H](C)C[C@H]2[C@@H]3CCC4=CC(=O)C=C[C@]4(C)C3(F)[C@@H](O)C[C@@]21C (stereo partly drawn)	5.75% [at 42.5 µM] (inactive)	–
COC(=O)Cc1cccc2ccccc12	4.15% (inactive)	–
NC(=O)c1cc[n+](CC2=C(C(=O)[O-])N3C(=O)[C@@H](NC(=O)Cc4cccs4)[C@H]3SC2)cc1	-4.94% [at 42.5 µM] (inactive)	–
CC(CC(C#N)(c1ccccc1)C(C)C)N(C)C (stereo not drawn)	1.06% [at 42.5 µM] (inactive)	–
CC1(C)C(=O)NC(=O)N1CO	0.845% (inactive)	–
CC(=O)c1cccnc1	10.1% (inactive)	–
O=C(O)c1cc(C(=O)O)c(C(=O)O)cc1C(=O)O	8.15% (inactive)	–
FC1(F)C(F)(F)C(F)(F)C2(F)C(F)(C1(F)F)C(F)(F)C(F)(F)C1(F)C(F)(F)C(F)(F)C(F)(F)C(F)(F)C12F (stereo not drawn)	29.8% (inactive)	–
CC(=O)CC/C=C(\C)CC/C=C(\C)CC/C=C(\C)CCC=C(C)C	13.1% [at 42.5 µM] (inactive)	–
CC(C)(O)C(=O)O	0.13% (inactive)	–
CCCCCCCCCCCCSC#N	-0.426% (inactive)	–
O=[N+]([O-])c1cccc(I)c1	2.73% (inactive)	–

Structure (SMILES)	activity change, negative = cytotoxicity	Potency
CCOC(=O)CC(O)(CC(=O)OCC)C(=O)OCC	8.9% (inactive)	–
Nc1ccc(F)cc1F	-2.2% (inactive)	–
O=C(O)c1ccccc1-n1cc(C(=O)O)c(=O)c2cc(Nc3c(F)cc(F)cc3Cl)c(Cl)cc21	10.1% (inactive)	–
Cc1ccc(NC(=O)c2ccc(CN3CCN(C)CC3)cc2)cc1Nc1nccc(-c2cccnc2)n1	–	23.7 µM (active)
CCCc1nc(C)c2c(=O)[nH]c(-c3cc(S(=O)(=O)N4CCN(CC)CC4)ccc3OCC)nn12	-2.34% [at 42.5 µM] (inactive)	–
COc1ccc(/C(C)=C/C(=O)O)c(OC)c1	13% [at 42.5 µM] (inactive)	–
[O-][n+]1ccc(Cl)cc1	3.69% (inactive)	–
CCOc1ccc(NC(C)=O)cc1N	-0.859% (inactive)	–
Oc1ccc(Oc2ccccc2)cc1	4.31% (inactive)	–
CS(C)=O	6.2% (inactive)	–
CC1(C)[C@@H]2CC[C@]3(C2)[C@@H]1C(=O)CCC3(C)C	-1.89% (inactive)	–
Cc1cccc(C)c1NC(=O)CN1CCCC1	-0.601% [at 42.5 µM] (inactive)	–
CCCCCCCCCCCC(=O)OCC	-0.919% (inactive)	–
O=C1C=CCCC1	5% (inactive)	–
CCCCOC(=O)C(C)Oc1ccc(Oc2ccc(C(F)(F)F)cn2)cc1 (stereo not drawn)	5.81% (inactive)	–
N#C[C@@H]1CC(F)(F)CN1C(=O)CNC1CC2CCC(C1)N2c1ncccn1 (stereo partly drawn)	34.3% (inactive)	–
